According to the supplement of paper PMC6555819:

What was measured:
Test in all cases: PBM binding z-score (relative to random genomic background probes); higher = stronger binding; sequences stand for … in GC…GCGATTGACAGCGTAGAATGAAGG
[1] = test system: FXR:RXRa (NR concentration 270 nM, RXRa partner concentration 90 nM)
How it was run: (§1)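 Scanned fluorescence from custom Agilent 4×180K protein-binding microarrays was regression-normalized. Binding z-scores use random background probes as reference. Ligand-free nuclear receptor dimers were incubated on the arrays for 1 h and detected with antibodies against each partner (one per run).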

[2] = test system: LXRa:RXRa (NR concentration 270 nM, RXRa partner concentration 90 nM)
How it was run: as §1

[3] = test system: LXRa homodimer (NR concentration 270 nM)
How it was run: as §1

[4] = test system: LXRb:RXRa (NR concentration 270 nM, RXRa partner concentration 90 nM)
How it was run: as §1

[5] = test system: LXRb homodimer (NR concentration 270 nM)
How it was run: as §1

[6] = test system: PPARa:RXRa (NR concentration 270 nM, RXRa partner concentration 90 nM)
How it was run: as §1

[7] = test system: PPARg:RXRa (NR concentration 180 nM, RXRa partner concentration 90 nM)
How it was run: as §1

[8] = test system: PPARg:RXRa 270nM:90nM, anti-RXR (NR concentration 270 nM, RXRa partner concentration 90 nM)
How it was run: as §1

[9] = test system: PPARg:RXRa 30nM:10nM, anti-RXR (NR concentration 30 nM, RXRa partner concentration 10 nM)
How it was run: as §1

[10] = test system: PPARg:RXRa 90nM:30nM, anti-RXR (NR concentration 90 nM, RXRa partner concentration 30 nM)
How it was run: as §1

Sequence | PBM binding z-score [1] | PBM binding z-score [2] | PBM binding z-score [3] | PBM binding z-score [4] | PBM binding z-score [5] | PBM binding z-score [6] | PBM binding z-score [7] | PBM binding z-score [8] | PBM binding z-score [9] | PBM binding z-score [10]
ACTAGCAAGCCAAGGGTCACTCAAGATTAGTCCG | 2.21 | 2.75 | 0.27 | 2.66 | -0.201 | 3.53 | 3.39 | 4.44 | 2.1 | 4.11
TAGCCTAGGTCAGATCGCGCCAGTATACGCTATA | 1.75 | 0.937 | -0.15 | 1.09 | -0.19 | 1.63 | 0.856 | 0.842 | 0.125 | 0.595
ATCGAAAGGTCGAAGGTGAGTGTACCCACCCGAA | 4.5 | 3.39 | 0.164 | 2.8 | 0.755 | 4.8 | 4.86 | 4.69 | 2.15 | 3.8
TATACAGGGTCAAAGGCCAGAGAACGAATGTCGA | 6.59 | 6.22 | 2.13 | 4.88 | 2.25 | 6.02 | 8.23 | 7.5 | 5.41 | 7.34
CCTCGGATGACAACAGGAGGTCAGAGCTGCCAGA | 0.859 | 1.83 | 1.84 | 1.53 | -0.0301 | 1.91 | 0.547 | 0.588 | -0.476 | 0.0996
CGAACTAGGTCATCCAGGACACTGAATACATTGA | 4.41 | 3.1 | 0.974 | 2.29 | 0.265 | 4.94 | 7.9 | 6.43 | 3.85 | 5.81
TCTTGTAAATCAGCAGGTTAAGAAAGCTGGCCAA | 0.256 | 0.519 | -0.233 | 0.511 | -0.113 | 0.935 | -0.661 | 1.45 | 3.06 | 2.45
CAAACTAGGTCACCGGAAGGCCAAAGTCCGCATG | 4.53 | 3.53 | 0.418 | 2.46 | 0.121 | 5.08 | 8.65 | 7.5 | 4.66 | 7.3
GCGACTGGGGGATCAGCAGGTTACCATAACTTAA | 0.383 | 0.523 | 0.0867 | 2.54 | 5.33 | 1.5 | 0.824 | 1.73 | 0.24 | 1.15
CAAACTAGGTCACAGAGGTCCAAGTCCGTGCGTA | 4.06 | 3.27 | 0.422 | 2.32 | 0.233 | 5.18 | 8.72 | 7.58 | 5.04 | 7.32
TAGCCTAGGTCATGGGCCAGTACACCACGCGAAC | 4.77 | 3.08 | 0.269 | 2.41 | 0.439 | 4.05 | 3.9 | 3.76 | 1.09 | 2.8
CGTCCAAGGTCCAAGGTCAGTGAAGAGATGACGG | 1.55 | 1.08 | 0.179 | 1.1 | -0.433 | 2.37 | 1.65 | 2.35 | 0.473 | 1.66
CCTATTGGGCCATCAGGTCATTGATATCAACGTT | 1.84 | 1.28 | 1.09 | 1.42 | -0.199 | 2.25 | 1.29 | 2.49 | 0.897 | 1.88
CCTCGGAGGAAAGAAGGTCAGAGCTGTCCGCTTT | 0.768 | 1.38 | -0.152 | 0.92 | -0.651 | 2.01 | -0.343 | 0.98 | -0.857 | 0.12
GCTTTTAGATCAAGGTTAAGAAAGACTAAGCTAA | 0.411 | 1.15 | -0.245 | 0.993 | 0.252 | 1.49 | 0.495 | 1.1 | 0.053 | 0.706
CAAACTAGATCACCGGAAGGTCAAAGTCCGCATG | 3.07 | 3.21 | 3.33 | 3.19 | 1.2 | 3.85 | 2.04 | 2.62 | 0.824 | 1.84
TCGCGGAGGACACGAAAGGTCAGAGCTCGACATC | 2.61 | 3.72 | 2.77 | 3.12 | -0.812 | 3.59 | 1.18 | 2.51 | 0.965 | 1.95
CAGCCTAGGTCAGGGCCAGTATTGGAGGAACGTT | 1.65 | 0.996 | -0.403 | 0.567 | -1.11 | 2.03 | 0.396 | 0.87 | -0.497 | 0.402
ACAGACAGGTGAGCGAAGGTAACTCAGCTGGACG | -0.11 | -0.471 | -0.638 | -0.645 | -0.759 | 0.0839 | 0.737 | -0.0383 | -0.389 | 0.269
TGAATGAGGTTAAAGAGCAGGGAACGTGGCGTCG | 2.98 | 2.56 | -0.586 | 1.45 | 0.129 | 4.23 | 4.98 | 6.01 | 4.52 | 5.96
CGTCCAAGGTCAATGCTAGGTCTGTGAAAGCATT | 6.34 | 4.7 | 0.321 | 3.41 | 0.865 | 5.01 | 3.28 | 3.99 | 0.804 | 2.73
CGTCCAAGGTGAGAGAGGTCAGTGAATGCCGAGT | 2.18 | 2.18 | 0.878 | 2.05 | -0.732 | 3.11 | 1 | 1.7 | 0.115 | 1.07
TCCTGTAGATCAACAGGAGGTTAAGAAAGATCGA | -0.0851 | 1.1 | 0.0543 | 0.973 | -0.977 | 1.28 | -0.00253 | 1.25 | 2.01 | 1.49
AGAATGAGGTTAAGATGAGGGAAACAGAATACAT | 2.41 | 2.35 | 0.0375 | 1.84 | 0.124 | 3.52 | 2.55 | 2.24 | 1.31 | 1.78
